± gives the standard deviation of the averaged measurements. In all, about 25,000 sequences were measured (“ln(normalized median fluorescence intensity)”: median about 10, highest 2% from about 12 on). This excerpt belongs to a sample that is enriched for the highest values.
These sequences were tested on PfAP2-G AP2 domain (GST-tagged) (assay: gcPBM binding intensity (ln(normalized median fluorescence intensity)); higher = stronger DNA binding).
How it was run: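 Probes on an Agilent 4 × 180k array were primer-extended, double-stranded and 36 bp long, taken from intergenic genomic regions, with negative controls added. GST-tagged P. falciparum DNA-binding domains from E. coli, about 25 μg on average, were applied to the array for 1 h in 1× PBS containing 1% milk, 0.2 mg/ml BSA, 0.5% salmon testes DNA and 0.03% Triton X-100. Binding intensity, obtained after Alexa488 anti-GST antibody detection and a 488 nm scan, is the highest Masliner-normalised natural-log median intensity across replicate spots of either probe orientation.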

Sequence	gcPBM binding intensity (ln)
TATATAAAAAGTAATTGTACATATATATATATATAT [XGTACX_site7953]	10.9 ± 0.68
GCGTAATCTATTTGCACACTTATTTGTTCTTAAAAA [CACACA_site672]	10.2 ± 0.14
AAACAAAATGGTAACACACACATATATAAATATGTA [CACACA_site6994]	10.2 ± 0.35
TAAAGTTATGCAATAACACACATATACAATACATAT [CACACA_site6698]	9.98 ± 0.057
ATATATACCTATATTACACACTTCTTATTCTAAGAA [CACACA_site7421]	9.865 ± 0.092
GAAAAAAGAAAAAAAAGTACACACATGTATATTAAT [XGTACX_site5265]	11.5 ± 0.91
AAATTAAATAAATTTACACACTAAAAATTACAGATA [CACACA_site4722]	9.88 ± 0.028
GAGTTAATATTTAAAAGTACAAGATGAATGTAAAAA [XGTACX_site5810]	11.3 ± 0.78
TTTTTTATTTGACAAGCACACACTTAAATATATATA [CACACA_site3358]	10.2 ± 0.33
GGATAAAATGCTACGAGTACATAAGCATTTTTCCCT [XGTACX_site7796]	11.7 ± 1.2
TCTTGTTTATCAACAGCACACACAACAACAACAACA [CACACA_site8046]	10.1 ± 0.23
TACGTATTTTAATATTTACACACTTATTTTTTATAT [CACACA_site7924]	10.2 ± 0.13
AAAAAAAAAAAGAAGGGTACATATTATATATAATAT [XGTACX_site6204]	11.2 ± 0.76
TTTTACTCTTAAAATAATAAAAAATATTCACATTTA [CACACA_negctrl_site1508]	9.63 ± 0.085
TAAACACATTATATATGTACATAATAAAAAAAAAAA [XGTACX_site7907]	11.2 ± 0.83
ATATATTAAAACCTAGTGCATTTGTACATATTTCAA	11 ± 0.52
ATAACATACATAACAACACACAATATTTATATGTAT [CACACA_site210]	9.85
TTCATCTTAAAATTGGGTACATAACACAAAGTATAA [XGTACX_site1894]	11.3 ± 0.93
CATACATACATACATACATGCATACATACATACATA [TGCATGCA_site218]	10.5 ± 0.47

Sequence	gcPBM binding intensity (ln)
TTTTTTTTTTTTTTATGTACATATATATATTTTATT [XGTACX_site6915]	11.2 ± 0.98
TGATTATCCTATATATATTTCATAATGGAAAAAAAT [TGCATGCA_negctrl_site444]	9.89 ± 0.35
TTTTTATTTATATGATACTTATATATATATATATAT [CACACA_negctrl_site462]	10.2 ± 0.35
TAATAATAAAAAATACGTACATATTATTTATATATG [XGTACX_site853]	11.4 ± 0.76
CAGGCGTGAAATATACGTACACACATTATTTATATT [XGTACX_site5337]	11.8 ± 0.94
GTTAAGAATATATAATGTACTTATTTTAATATAGTA [XGTACX_site6088]	11.1 ± 0.84
TTTTTTAATAAATGGTGTACATATTTTTTTTATACT [XGTACX_site8584]	11.8 ± 0.87
GTGTGTGTATATATTTGTACATATATTTAAACATAT [XGTACX_site1074]	11.4 ± 0.71
ACATCATTTTTATGTACACACACATATACGTTGAAT [CACACA_site5095]	11.6 ± 0.98
TATATAAACATCGGTAGTACACACATTCATGTATTT [XGTACX_site6443]	11.5 ± 0.71
CATCCACAAATATGTACACACATATATAAATATGTA [CACACA_site7407]	11.4 ± 0.93
ATTCTAAATTAAAATACACACATATATACATAATAT [CACACA_site2792]	9.985 ± 0.021
ATTATACAAAATGGTAAGGAAAAGGAAATTTTTTTT [CACACA_negctrl_site1090]	9.77 ± 0.014
TTATTATGCTGAGTACGTACTTATATAAGAATAGCA [XGTACX_site2955]	11.8 ± 1
AAAAAATTAATATTGACACACATTTTTAAGAATAAT [CACACA_site239]	10.1 ± 0.16
AAAAAAAAAAAAAGGTGTACATGCAAAATAAATTCT [XGTACX_site4592]	11.6 ± 0.93
AAAGGTGTATATAATACACACGTGTGATTAAAATTG [CACACA_site8104]	10.13 ± 0.064
GTTGGGTAATTCGTAACACACATAAAATATATATAA [CACACA_site3986]	10.13 ± 0.099
TTAAAATTAAAAATGCGTACACATATACATAAAAAA [XGTACX_site1915]	11.7 ± 1

Sequence	gcPBM binding intensity (ln)
AATAATATATTTAGGGGTACATAATAATATATTTTA [XGTACX_site8366]	11.6 ± 1.1
TTGTAATATCTTGTCACACATATATATATATATATA [CACACA_site4937]	10.1 ± 0.26
TAATGGTATAAAAAATGTACATGTTTTTTTACAATT [XGTACX_site4285]	11.2 ± 0.54
TATATACACATATATAAACACACAAAAAAAAAAAAA [CACACA_site8626]	9.89 ± 0.48
TTTAAAGTAATAAAGTGTACAAAAATAAATTCAGCT [XGTACX_site8651]	11.2 ± 0.67
AATAAAAATAGGAAATGTACACATATATATATATAT [XGTACX_site1853]	11.2 ± 0.59
ATATGTATTAAGTGTACACATATAATGGGTTTTCTT [CACACA_site5328]	11.6 ± 0.73
ACTTCAAAAATAAACTGTACGTAAAAAAAAAAAAAA [XGTACX_site795]	11.5 ± 1
AATAATTTAATACATACACACGTATATCTTTTTTTT [CACACA_site8632]	9.955 ± 0.078
TATAAATATATATTTTGTACTTAATATAAATTTATA [XGTACX_site7996]	11 ± 0.62
AAAAAAAATATATAAACACACATATTTATATACTCA [CACACA_site4984]	9.665 ± 0.092
ATATATATATATGTGTGTACTTATTTATTTATTTGT [XGTACX_site549]	11.5 ± 1
CATATGCGTCTTGCCTTGCACACTTTTATGAAAAAA [CACACA_site2055]	10.4 ± 0.26
AATAGTAAAAATCACTGTACGTTTATTTTTAAAATG [XGTACX_site1035]	11.7 ± 0.91
GGGGGGGGAGGGTGAATACACACGTAATAATCATAA [CACACA_site1716]	11.6 ± 0.94
TAAGAAATAAATAGTACACACATAGACACCCACCGA [CACACA_site1516]	11.5 ± 0.93
CATACACCCAGACACACACACATATATATATATATA [CACACA_site634]	10.3 ± 0.39
TTTATACAAATATGTACACACTAAATATATATTATG [CACACA_site4413]	11.5 ± 0.77
TTAAAAATATTATGTACACACATTTTAGATATTTGT [CACACA_site1846]	11.6 ± 0.77
